G9a inh – inhibitors of human histone lysine methyltransferase G9a; G9a H3K9 monomethylation, AlphaScreen, 2 h; AID 504332; 8.8% of 350,000 active; Q96KQ7; Potency, µM (highest dose often 102 µM), most hits filed as inhibitors; note: nearly all actives have a fitted effect of over 75% in size
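Enzyme 20 nM + cpd, 15 min RT; add b-H3K9 pep 500 nM / SAM 20 uM; 2 h RT; anti-H3K9me1 Ab 0.5 ug/mL + SA donor / anti-rabbit acceptor beads 20 ug/mL each, 10 min; AlphaScreen read.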
PI5P4K alpha inh – PI5P4K alpha (human) kinase inhibition; PI5P4Kalpha enzyme, ADP-Glo luminescence, 60 min; hits give low values; 1.2% of 330,000 active; P48426; max response, %; active = max response of -50% or lower; inconclusive = between -30% and -50%; inactive = -30% or higher; note: value at the top dose of about 77 µM
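PI5P4Kalpha ADP-Glo assay; 5 microM ATP final; 60 min RT reaction; HEPES pH 7.4/EGTA/CHAPS, 5% DMSO; controls lacking substrate or enzyme; luminescent end-point.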
JMJD2A Tudor – blocks the human JMJD2A Tudor domain | O75164 | 4.4% of 390,000 active | AlphaScreen JMJD2A-Tudor / H3K4me3 peptide binding | Potency, µM (doses to about 114 µM), actives largely listed as inhibitors; note: nearly all actives have a fitted effect of over 50% in size
Target sequence (O75164 whole entry, looked up, the tested form may be a part): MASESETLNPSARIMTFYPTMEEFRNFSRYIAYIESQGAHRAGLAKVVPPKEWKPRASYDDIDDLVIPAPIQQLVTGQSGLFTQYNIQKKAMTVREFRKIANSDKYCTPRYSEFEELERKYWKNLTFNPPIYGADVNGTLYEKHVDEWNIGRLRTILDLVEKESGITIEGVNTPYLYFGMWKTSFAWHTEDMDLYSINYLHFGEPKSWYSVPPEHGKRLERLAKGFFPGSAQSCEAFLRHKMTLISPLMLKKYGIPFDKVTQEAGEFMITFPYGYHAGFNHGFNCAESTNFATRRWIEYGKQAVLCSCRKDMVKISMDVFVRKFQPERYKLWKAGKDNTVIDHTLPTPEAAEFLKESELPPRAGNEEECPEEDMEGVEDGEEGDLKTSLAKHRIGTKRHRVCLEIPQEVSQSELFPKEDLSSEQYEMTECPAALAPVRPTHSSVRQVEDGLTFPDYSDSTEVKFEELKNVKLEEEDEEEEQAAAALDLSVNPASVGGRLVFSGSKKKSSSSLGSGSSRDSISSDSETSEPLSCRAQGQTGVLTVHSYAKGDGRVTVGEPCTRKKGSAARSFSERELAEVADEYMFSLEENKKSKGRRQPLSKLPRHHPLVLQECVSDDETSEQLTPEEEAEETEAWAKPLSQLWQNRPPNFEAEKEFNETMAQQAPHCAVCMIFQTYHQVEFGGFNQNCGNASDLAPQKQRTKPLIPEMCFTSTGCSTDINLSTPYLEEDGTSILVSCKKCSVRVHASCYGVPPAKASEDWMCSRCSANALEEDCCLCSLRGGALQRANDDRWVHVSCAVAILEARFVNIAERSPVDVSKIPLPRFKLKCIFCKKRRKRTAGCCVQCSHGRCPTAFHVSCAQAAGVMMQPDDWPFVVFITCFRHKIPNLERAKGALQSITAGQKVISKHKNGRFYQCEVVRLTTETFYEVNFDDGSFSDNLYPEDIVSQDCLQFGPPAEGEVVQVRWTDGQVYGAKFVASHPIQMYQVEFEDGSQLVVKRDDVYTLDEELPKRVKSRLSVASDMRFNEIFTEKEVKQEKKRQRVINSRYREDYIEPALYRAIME
HP1b binding inh – inhibitors of HP1-beta chromodomain binding to methylated histone tails; AlphaScreen HP1-beta / biotin-H3K9me3 peptide binding; Potency, µM (top dose mostly 114 µM), most hits filed as inhibitors; 0.56% of 390,000 active; AID 540317; note: nearly all actives have a fitted effect of over 70% in size
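AlphaScreen: HP1-beta (50 nM) preformed 30 min with biotin-H3(1-18)K9me3 peptide (50 nM) in PBS pH 7.4, 0.01% Tween-20. Compound added for 30 min at RT, then streptavidin donor/nickel chelate acceptor beads (10 ug/mL) for 30 min.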
L3MBTL1 block – L3MBTL1 (human) inhibition; AlphaScreen L3MBTL1–H3K9me1 peptide binding; Potency, µM (series often up to 57.1 µM), usual class: inhibitors; 0.66% of 230,000 active; note: nearly all actives have a fitted effect of over 60% in size
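AlphaScreen proximity signal between nickel-chelate acceptor and streptavidin donor beads (final 10 ug/mL) reports binding of 50 nM L3MBTL1 to 75 nM biotin-H3 K9me1 peptide; complex incubated with compounds 30 min at room temperature; cefsulodin titration as control.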
BAZ2B block – inhibitors of human BAZ2B bromodomain; Q9UIF8; AlphaScreen BAZ2B-H3K14Ac peptide displacement; Potency, µM (doses to about 114 µM), hits mostly inhibitors; 4.4% of 360,000 active; AID 504333; note: nearly all actives have a fitted effect of over 60% in size
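Complex of BAZ2B and biotin-H3K14Ac (50 nM apiece) forms over 30 min at RT, then faces library compounds up to 110 uM for another 30 min; AlphaScreen beads added, 20 min dark incubation, luminescence read.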
Numbers stand for hits; i = inactive; ? = inconclusive; nt = no result given; [ ] = another dose, or the depositor's remark. The list is not random: actives were taken first. Their share in the collection is about 11%. Unless noted, calls come from the whole dose curve; as a rule, active = well fitted inhibition curve with a large enough effect; inconclusive = small, poorly fitted or top-dose-only effect; inactive = no such curve, though single readings can be large or run the other way.

SMILES | G9a inh | PI5P4K alpha inh | JMJD2A Tudor | HP1b binding inh | L3MBTL1 block | BAZ2B block
C=CCn1c(C(CC(C)C)CC(C)O)n[nH]c1=S (stereo not given) | 28µM | i | 8.9µM | i | i | i
CC(C)Sc1nc2[nH]ncc2c(=O)[nH]1 | 35µM | i | i | i | i | i
CCc1ccccc1N(C)C(=O)c1sc2nc3n(c(=O)c2c1C)CCCCC3 | ? | nt | i | i | nt | i
Cc1cc2cc(CNC(=O)c3ccc(Br)o3)ccc2n1C | i | ? | 56µM | i | nt | 35µM
CCN(Cc1ccccc1)S(=O)(=O)c1ccc(C(=O)N(CCCN(C)C)c2nc3ccc(F)cc3s2)cc1 | nt | i | ? | i | nt | 28µM
Nc1c(C(=O)Nn2cnnc2)cc([N+](=O)[O-])cc1[N+](=O)[O-] | 50.1µM | nt | nt | nt | i | i
CCc1cccc(NC(=O)c2coc(=O)c3ccccc23)c1 | i | nt | i | i | nt | i
Oc1[nH]c2ccccc2c1N=Nc1ccccc1Cl | nt | i | i | i | nt | nt
Nc1nonc1-n1nnc(C(=O)N/N=C/c2cccc(O)c2)c1CN1CCCC1 | 45µM | i | i | i | nt | i
CN1CCN(C(=O)CN(c2ccccc2)S(=O)(=O)N(C)C)CC1 | i | i | i | i | i[11.4 µM] | i
CCn1cc(Cl)c(C(=O)Nc2cccc(C(F)(F)F)c2)n1 | i | i | 50.1µM | i | i | i
Clc1ccc(-c2nc(/C=N/N3CCOCC3)c3ccccn23)cc1 | 28µM | i | ? | i | i | nt
COc1ccccc1Nc1c2c(nc3ccc(NC(=O)c4ccc(OC)c(OC)c4)cc13)CCCC2 | 14µM | nt | ? | i | nt | ?
COc1ccc(CNC(=O)c2ccc(CS(=O)Cc3ccccc3Cl)o2)cc1 (stereo not given) | i | nt | i | i | nt | i
O=C(CCC(=O)c1ccccc1)Nc1cccnc1 | ? | i | i | i | nt | i
CC[C@@H](C)[C@H](CNC)NC[C@@H](Cc1cccc2ccccc12)NCCc1cccc(C(F)(F)F)c1 | 44.7µM | i | ? | i | i | ?
COCCNCCCCOc1ccccc1-c1ccccc1 | 7.1µM | i | 3.2µM | ? | i | 56µM
Cc1ccc(NC(=O)Cn2c(=O)n(CCC(=O)NCCc3ccccc3)c(=O)c3ccccc32)cc1 | i | nt | i | i | nt | i
O=C(Nc1ccc(F)cc1)C1COc2ccccc2O1 (stereo not given) | 40µM | i | i | i | nt | i
O=c1c2ccccc2sn1-c1cccc(Cl)c1 | nt | -101.4 | nt | nt | nt | nt
CCc1nnc(NS(=O)(=O)c2ccc(NC(=O)OC)cc2)s1 | 18µM | nt | i | i | i | i
COc1ccc2nc(C)cc(N3CCC(C(N)=O)CC3)c2c1 | i | i | i | i | nt | i
CCOC(=O)C(C)On1c(-c2ccccc2)nc2ccc([N+](=O)[O-])cc21 (stereo not given) | i[12.7 µM] | i | ? | i | nt | ?
CC1OC(Oc2c(-c3cc(O)c(O)c(O)c3)oc3cc(O)cc(O)c3c2=O)C(O)C(O)C1O (stereo not given) | 39.8µM | ? | ? | i | ? | i
CN1/C(=C\C(=O)COC(=O)c2ccc([N+](=O)[O-])o2)C(C)(C)c2ccccc21 | 20µM | i | i | i | ? | ?
SMILES | G9a inh | PI5P4K alpha inh | JMJD2A Tudor | HP1b binding inh | L3MBTL1 block | BAZ2B block
O=C(CC1CC2CCC1C2)Nc1nc(-c2ccccn2)cs1 (stereo not given) | 20µM | i | i | i | nt | 45µM
CC(C)(C)OC(=O)N1CCC(c2c(C(=O)NCCN3CCC(Cc4ccccc4)CC3)cnn2-c2cccc(Cl)c2)CC1 | i | nt | ? | i | nt | i
Cc1cc2c(cc1C)N(C(=O)CCl)CCN2C(=O)CCl | nt | i | 40µM | i | nt | nt
CCOC(=O)C1CCN(Cc2ccc(OCc3ccccc3)c(OC)c2)CC1 | 50µM | i | i | i | i | i
C=CCOC(/C=C/c1ccccc1)C[Si](C)(C)C (stereo not given) | nt | nt | i | i | nt | nt
COc1ccc(/C=C2\Sc3ccc(C(=O)NCC4CCCO4)cc3N(C)C2=O)cc1 (stereo not given) | 13µM | i | ? | i | nt | i
Cc1cccc(NC(=O)c2c(C)cc(C)nc2SCC(=O)c2ccccc2)c1 | i | nt | i | i | nt | i
COc1cccc(C(=O)NC2CC3CCCC(C2)N3CC(=O)Nc2ccc(N(C)C)cc2)c1 (stereo not given) | i[0.501 µM] | i | 40µM | ? | ? | 45µM
Cc1oc2ccc(O)c(CN3CCOCC3)c2c1C(=O)Nc1ccc(C(C)C)cc1 | i | nt | i | i | nt | i
COc1ccc(-n2c(O)c(/C=N/NS(=O)(=O)c3ccc(C)c([N+](=O)[O-])c3)c3ccccc3c2=O)cc1OC | i[12.7 µM] | i | 40µM | ? | i | 50µM
Fc1ccc(COc2ccccc2C(=S)N2CCCC2)cc1 | 1.8µM | i | 79µM | ? | i | i
Cc1nc2[nH]c(=S)[nH]c2cc1Br | 4µM | i | 45µM | i | i | i
Cc1nc(N=Nc2ccc(O)cc2)n[nH]1 | i | i | i | i | nt | ?
O=C(CCc1ccccc1)NC(c1cccs1)c1cc(Cl)c2cccnc2c1O (stereo not given) | ? | i | i | i | i | i
O=C(NC1CCCCC1)c1cc(Nc2cccc(C(F)(F)F)c2)nc2ccccc12 | i | nt | i | i | nt | i
COc1cc(C(=S)N2CCOCC2)cc(OC)c1OC | 39.8µM | i | i | i | nt | i
Cc1cc(C(=O)CSc2nnc(CCC(N)=O)n2C)c(C)n1C1CC1 | 50µM | i | i | i | i | i
CN(CC(=O)Nc1cccc(F)c1)C(=O)c1cccc(N2C(=O)CCC2=O)c1 | i | i | i | i | i | i
O=C1ON=C(c2ccccc2)/C1=C/c1cccnc1 | 45µM | i | i | i | i | i
Cc1ccc(SCCC(=O)OC(C(=O)NC(N)=O)C(C)C)cc1 (stereo not given) | ? | -67 | 11µM | i | nt | i
Cc1cccc(CNC(=O)CCn2c(=O)c3cccn3c3ccc(F)cc32)c1 | i | nt | i | i | nt | i
Cc1cc(C)n(-c2ccc(C(=O)Nc3cc(S(=O)(=O)N(C)C)ccc3Cl)cc2)n1 | 79µM | i | ? | i | i | i
CCCS(=O)(=O)N1CC(=O)N(c2cccc(F)c2)C(C)(C(=O)NC2CCCCCC2)C1 (stereo not given) | i | nt | i | i | nt | i
O=C(CCN1C(=O)c2ccccc2Sc2ncccc21)Nc1ccc(F)cc1F | i | nt | i | i | nt | i
Cc1[nH]c2ccc(Br)cc2c1CCNC(=O)c1cc2ccccc2oc1=O | i | nt | i | i | nt | i
N#C/C(=C\c1ccc(-c2ccc(C(=O)O)cc2)o1)C(=O)Nc1ccc(F)cc1 | nt | i | ? | i | ? | ?
O=C(O)C(NS(=O)(=O)c1ccc(F)cc1)c1ccccc1 (stereo not given) | i | i | i | i | i | i
O=C(c1ccco1)N1CCC2(CCCN(c3ncccn3)C2)CC1 | i[12.7 µM] | nt | nt | nt | nt | nt
